Compounds without any hit were thinned out: in the full panel of roughly 79,000, 15% have a hit. Rule as the data show it: active = growth inhibition above about 70%; inactive = the rest.
Experiments:
[1] = NCI Yeast Anticancer Drug Screen. Data for the rad50 strain (AID 155);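 also: 0% = growth of vehicle-only cultures of the same strain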; conditions: S. cerevisiae rad50 strain growth inhibition; at 50.0 µM; hits give high values
Procedure, shortened: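 DNA repair mutant yeast, compound exposure, growth read-out; inhibition is taken relative to vehicle.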

[2] = NCI Yeast Anticancer Drug Screen. Data for the mec2-1 strain (AID 157); conditions: S. cerevisiae mec2-1 strain, at 50.0 µM, hits give high values
Procedure, shortened: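 Yeast mec2-1 mutant treated with compound. Readout: growth inhibition vs vehicle controls.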

[3] = NCI Yeast Anticancer Drug Screen. Data for the sgs1 mgt1 strain (AID 161);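 also: 0% = growth of cultures given vehicle only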; conditions: S. cerevisiae sgs1 mgt1 strain, at 50.0 µM, hits give high values
Procedure, shortened: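 Inhibition of yeast growth, normalised to vehicle-treated controls, is reported for a strain bearing genetic alterations in DNA damage repair.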

[4] = NCI Yeast Anticancer Drug Screen. Data for the cln2 rad14 strain (AID 165);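 also: 0% = growth equal to vehicle treated cultures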; conditions: S. cerevisiae cln2 rad14 strain, at 50.0 µM, hits give high values
Procedure, shortened: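 cln2 rad14 yeast strain; compound exposure; growth inhibition read vs vehicle controls.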

[5] = NCI Yeast Anticancer Drug Screen. Data for the bub3 strain (AID 167); conditions: S. cerevisiae bub3 mutant strain, at 50.0 µM, hits give high values
Procedure, shortened: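 In this screen, a yeast mutant lacking normal mitotic checkpoint function is challenged with compound. Relative growth versus vehicle gives the inhibition value.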

[6] = NCI Yeast Anticancer Drug Screen. Data for the mlh1 rad18 strain (AID 175); conditions: S. cerevisiae mlh1 rad18 strain growth inhibition; at 50.0 µM; hits give high values
Procedure, shortened: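 Yeast w/ defined DNA-repair lesions; compound exposure; growth vs vehicle controls → % inhibition.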

Measured: growth inhibition

CC1CCC2(OC1)OC1CC3C4CCC5CC(O)CCC5(C)C4C(=O)C(O)C3(C)C1C2C (stereo unspecified)
inactive: [1] 39.5% | [2] 17.9% | [3] 49% | [4] 16.7% | [5] 14.5% | [6] 41%

COc1cc2ccc3c[n+](C)ccc3c2cc1OC
inactive: [1] 2.25% | [2] -30.9% | [3] -13.4% | [4] -22.4% | [5] -20.9% | [6] -57.6%

CCCCCNN
inactive: [1] 0.95% | [2] -4.6% | [3] -8.5% | [4] 9.55% | [5] -6.75% | [6] 26.6%

CN(C)S(=O)(=O)c1ccc(Cl)cc1
inactive: [1] -1.65% | [2] -4.4% | [3] 2.7% | [4] 0.3% | [5] -0.2% | [6] -9.3%

O=c1c2cc([N+](=O)[O-])ccc2sc2ccsc12
inactive: [1] 1.6% | [2] 2.55% | [3] -4.95% | [4] -2.85% | [5] -10.6% | [6] 11.9%

CCC(c1ccc(C(C)=O)c(O)c1)C(CC)c1ccc(C(C)=O)c(O)c1 (stereo unspecified)
inactive: [1] 9.65% | [2] 9.75% | [3] 22.6% | [4] 8.7% | [5] 2.8% | [6] 30.4%

Cc1cc(Br)c[nH]c1=O
inactive: [1] -4.75% | [2] -7.7% | [3] -3.65% | [4] -20.2% | [5] -29.1% | [6] 5.05%

O=C(NC(Nc1ccc(F)c(Cl)c1)(C(F)(F)F)C(F)(F)F)OCc1ccccc1
inactive: [1] -1.35% | [2] -1.05% | [3] -23.1% | [4] 3.1% | [5] -5.5% | [6] 24.3%

O=C(Nc1cccc(C(F)(F)F)c1)c1ccco1
inactive: [1] 34.5% | [2] 9.75% | [3] 28.7% | [4] 3.55% | [5] 11.1% | [6] 17%

CN(C)c1ccc(C2N(C)CCN2C)cc1
inactive: [1] -10.4% | [2] 6.85% | [3] 9.85% | [4] -1.8% | [5] -7.5% | [6] -12.8%

CSc1ccc(NC(=O)SCc2ccccc2)cc1
inactive: [1] -3.5% | [2] 5.15% | [3] 1% | [4] -2.7% | [5] 15.9% | [6] 8.55%

COc1nc2[nH]ccc2c(=O)[nH]1
inactive: [1] -23.8% | [2] -25.2% | [3] -31.8% | [4] 3.15% | [5] -11.3% | [6] -11.1%

CCOc1ccc2ccc3ccccc3c2c1NC(C)=O
inactive: [1] 10.4% | [2] 2.3% | [3] 12.2% | [4] 32% | [5] 3.6% | [6] 6.25%

O=C(O)c1ccccc1Nc1nc2ccccc2o1
inactive: [1] -1.85% | [2] 2.15% | [3] -7.05% | [4] -26.6% | [5] 15.2% | [6] 0.25%

O=C(CCS(=O)(=O)CCC(=O)c1cccs1)c1cccs1
inactive: [1] 4.2% | [2] 10.3% | [3] 1.9% | [4] -4.15% | [5] -3.55% | [6] 15.6%

OCC1OC(OC2CCCCC2)C(O)C(O)C1O (stereo unspecified)
inactive: [1] -1.45% | [2] 51.5% | [3] 21.9% | [4] -5.05% | [5] 24.6% | [6] 32.8%

CC(C)(C)OC(=O)N1CCCC1C(=O)Oc1ccc([N+](=O)[O-])cc1 (stereo unspecified)
inactive: [1] 31.6% | [2] 19.4% | [3] 11.4% | [4] 3.55% | [5] 6.25% | [6] 58.5%

CN1CCc2ccccc2C1Cc1cc(OCc2ccccc2)ccc1N (stereo unspecified)
inactive: [1] 36.2% | [2] 1.25% | [3] 23.6% | [4] 30.6% | [5] 14.8% | [6] 22.1%

CCCCCCCCOC(=O)Nc1ccc(S(=O)(=O)CC)cc1
inactive: [1] -3.3% | [2] -7.2% | [3] -23.3% | [4] -31.9% | [5] -2.15% | [6] -22.2%

CN(C)CCN(C=O)CCN(C)C
inactive: [1] 9.85% | [2] 3.95% | [3] 4.5% | [4] -9.1% | [5] 0.6% | [6] -0.2%

COc1ccc(/C=N/NC(=O)/C(C#N)=C/c2ccc(OC)cc2)cc1
inactive: [1] 23.1% | [2] 19.1% | [3] 3.7% | [4] -11.5% | [5] 19.4% | [6] 16.4%

CC(=O)N1CCCCCC1=O
inactive: [1] -30.3% | [2] -16.9% | [3] 25.4% | [4] -7.55% | [5] 1.95% | [6] -26.8%

CC(C)(C)S(=O)(=O)C[N+]1(C)CCOCC1
inactive: [1] 37.1% | [2] 11.6% | [3] -1.6% | [4] -2% | [5] -3.25% | [6] 5.35%

CC1(C)OCC2OC=CC(=O)C2O1 (stereo unspecified)
inactive: [1] -8.65% | [2] -2.65% | [3] -0.4% | [4] 5.15% | [5] -14.1% | [6] -68.5%

SCCNCc1ccco1
inactive: [1] -31.4% | [2] -68.5% | [3] -15.9% | [4] 20.6% | [5] -32.6% | [6] 4.9%

COc1cccc2ccc(C(=O)c3ccccc3)nc12
inactive: [1] 34.2% | [2] -3.2% | [3] 7.8% | [4] 23.6% | [5] 28.2% | [6] 15.9%

CNc1ccc(CC(=O)O)cc1
inactive: [1] -2.75% | [2] 3.85% | [3] -2.45% | [4] -42% | [5] -2.05% | [6] 1.8%

C/C(=N\NC(N)=O)C1CCCc2ccccc21 (stereo unspecified)
inactive: [1] 2.45% | [2] -15.3% | [3] -9.8% | [4] -6.55% | [5] -10.3% | [6] 10.2%

NC(=O)COC(=O)c1c(Cl)nc2sccn12
inactive: [1] 7.55% | [2] 5.1% | [3] -13.9% | [4] 4.75% | [5] 24.6% | [6] 19.1%

CCCCCCCOC(=O)COc1ccc(Cl)cc1Cl
inactive: [1] 11.1% | [2] 9.05% | [3] 10.8% | [4] 1.25% | [5] 9.8% | [6] 4.9%

CC(NS(=O)(=O)c1ccccc1)C(N)=O (stereo unspecified)
inactive: [1] 2.75% | [2] 2.1% | [3] 3.55% | [4] -11.2% | [5] 6.95% | [6] -2.4%

O=C1/C(=C/c2ccc(Br)cc2)CCC/C1=C\c1ccc(Br)cc1
inactive: [1] 24.2% | [2] 13% | [3] 0.25% | [4] -15.8% | [5] -11.9% | [6] 13.9%

NC(=S)N/N=C\c1nccc2ccc(N)cc12
inactive: [1] 36% | [2] -0.8% | [3] 3.1% | [4] -46.8% | [5] -5.8% | [6] 4.9%

CC(C)NC(=O)c1ccc(CON)cc1
inactive: [1] 5.15% | [2] -9.7% | [3] 2.8% | [4] 23.5% | [5] 35% | [6] 9.8%

C/C(=N\N=C(/C)c1ccc(C)cc1)c1ccc(C)cc1
inactive: [1] 10.7% | [2] -30.3% | [3] 20.1% | [4] 6.1% | [5] 2.45% | [6] 3.7%

O=C(O)c1nccc2c(O)cccc12
inactive: [1] -5.75% | [2] -4.45% | [3] -16.1% | [4] -19.6% | [5] -23.9% | [6] 3.3%

CCCCC(=O)N/N=C/c1ccccc1OCC
inactive: [1] -7% | [2] 0.05% | [3] 0.6% | [4] -3.3% | [5] -9.9% | [6] -7.6%

CCc1ccc[n+](-c2ccncc2CC)c1
inactive: [1] -7.9% | [2] -9.55% | [3] -9.15% | [4] -12.9% | [5] 2.8% | [6] -9.8%

OC1CN(c2ccccc2)CC(O)CN(c2ccccc2)C1 (stereo unspecified)
inactive: [1] -8.1% | [2] 2.35% | [3] 7.3% | [4] -11.8% | [5] -16.1% | [6] 6.2%

CCCC1=C(c2ccc(OC)cc2)Cc2cc(OC)ccc21
inactive: [1] -14.9% | [2] -16.9% | [3] -1.05% | [4] -2.4% | [5] 2.1% | [6] 9%

CC(=C/c1ccccc1)/C=C1/NC(=S)N(CN2CCCCCC2)C1=O
inactive: [1] 5.15% | [2] -22.1% | [3] 19.9% | [4] -10.2% | [5] -9.75% | [6] -14.8%
